Bioassay records as filed in PubChem BioAssay.
Shown are actives, neighbours in structure and some others; about 3.4% of the full set was active somewhere.
PP1 counter: PP1-alpha (human) inhibition in PP5 counter-screen; inhibition, % at 6.7 µM; actives 0.9% (n = 320,000); purified PP1alpha, OMFP fluorescence; P62136;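 active = inhibition above the mean inhibition of all tested compounds plus 3 SD, computed separately for each screening campaign, cut at about 15% in these data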
pPAFAH inh: inhibitors of human plasma PAF acetylhydrolase (pPAFAH); inhibition, % at 3.39 µM; AID 463082; actives 1.5% (n = 330,000); recombinant pPAFAH, FP-rhodamine probe fluorescence polarization;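 active = inhibition above the mean inhibition across the screen plus 3 SD, cut at about 25% in these data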;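 also: inhibitors block binding of the rhodamine activity-based probe so polarization drops; 0% = enzyme with DMSO and 100% = wells lacking pPAFAH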
PAFAH2 FP inh: PAFAH2 (human) inhibition; Q99487; recombinant PAFAH2, FP-rhodamine activity probe, fluorescence polarization; inhibition, % at 3.39 µM; actives 0.99% (n = 340,000);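 active = inhibition above the mean over all tested compounds plus 3 SD, cut at about 30% in these data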;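 also: inhibitors block probe labeling of enzyme so polarization drops; 0% = enzyme with DMSO and 100% = wells lacking PAFAH2 protein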
PAFAH1B3 FP inh: blocks human PAF acetylhydrolase 1B catalytic subunit 3. Q15102. recombinant PAFAH1B3, FP-rhodamine probe, fluorescence polarization. inhibition, % at 3.39 µM. actives 0.28% (n = 340,000);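 active = inhibition above the screen-wide average of all tested compounds plus 3 SD, cut at about 25% in these data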;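 also: 0% = enzyme with DMSO only and 100% = wells lacking PAFAH1B3 protein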
PP5 inh: blocks human protein phosphatase 5 activity; P53041; purified PP5c, OMFP substrate fluorescence; inhibition, % at 6.7 µM; actives 0.18% (n = 320,000);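 active = inhibition above the campaign's mean inhibition across all tested compounds plus 3 SD, cut at about 9.5% in these data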;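 also: 0% = DMSO only and 100% = 100 µM cantharidin control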
Target sequence (P53041 whole entry, looked up): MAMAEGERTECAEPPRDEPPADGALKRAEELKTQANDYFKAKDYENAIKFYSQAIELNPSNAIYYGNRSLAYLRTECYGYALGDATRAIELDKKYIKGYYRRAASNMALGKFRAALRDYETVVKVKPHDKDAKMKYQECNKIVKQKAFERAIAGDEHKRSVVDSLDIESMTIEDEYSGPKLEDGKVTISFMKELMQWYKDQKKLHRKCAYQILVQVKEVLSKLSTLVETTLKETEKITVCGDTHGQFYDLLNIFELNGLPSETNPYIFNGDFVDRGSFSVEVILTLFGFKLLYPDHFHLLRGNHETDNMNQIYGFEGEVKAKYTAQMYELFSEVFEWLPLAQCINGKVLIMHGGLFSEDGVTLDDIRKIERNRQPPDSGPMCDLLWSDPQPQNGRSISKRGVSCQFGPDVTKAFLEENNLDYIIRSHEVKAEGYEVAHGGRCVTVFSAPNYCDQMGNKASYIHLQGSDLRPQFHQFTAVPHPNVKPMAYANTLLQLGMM
PAFAH1B2 inh: blocks human PAF acetylhydrolase 1b catalytic subunit 2. actives 1.2% (n = 340,000). AID 492953. inhibition, % at 3.39 µM. P68402. recombinant PAFAH1B2, FP-rhodamine activity probe, fluorescence polarization;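 active = inhibition above the mean of all tested compounds plus 3 SD, cut at about 24% in these data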;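 also: 0% = enzyme with DMSO and 100% = wells lacking PAFAH1B2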
Target sequence (P68402 whole entry, looked up): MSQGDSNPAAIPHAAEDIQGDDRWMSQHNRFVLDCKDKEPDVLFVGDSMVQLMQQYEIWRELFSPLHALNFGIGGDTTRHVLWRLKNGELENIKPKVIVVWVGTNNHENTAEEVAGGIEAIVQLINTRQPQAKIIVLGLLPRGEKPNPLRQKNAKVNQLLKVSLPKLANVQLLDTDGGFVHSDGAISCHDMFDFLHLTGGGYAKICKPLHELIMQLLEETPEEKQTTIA
* = called active by the depositor; x = no result given; ! = not active in a repeat.

SMILES | PP1 counter | pPAFAH inh | PAFAH2 FP inh | PAFAH1B3 FP inh | PP5 inh | PAFAH1B2 inh
CCN(CC)C(=O)CSc1nc(O)cc(=O)n1-c1ccccc1OC | -2.5 | 25.0* | 0.3 | -5.0 | -1.8 | 3.8
CCOC(=O)c1ccccc1NC(=O)C1CC(=O)N(C2CCCC2)C1 (configuration not stated) | x | x | -1.6 | 4.0 | x | 1.7
O=C(COc1ccc(S(=O)(=O)Nc2ccccc2)cc1)NCc1ccncc1 | 1.5 | 27.2* | 6.7 | 4.6 | 3.5 | 4.6
CC(C)C(C(=O)Nc1nccs1)c1ccc(Cl)cc1 (configuration not stated) | 2.0 | -0.4 | 9.5 | 7.9 | 2.9 | 36.4*
CN(C(=O)COc1cc(=O)n(C)c2ccccc12)c1cccc(Cl)c1 | -1.8 | 28.2* | 4.9 | 5.9 | -1.0 | 1.8
COc1ccc(-n2c(SCC#N)nnc2-c2ccc(NS(=O)(=O)c3ccc(C)cc3)cc2)cc1 | 8.1 | 26.1* | 7.4 | 6.2 | 7.9 | 3.8
N#CCC(=O)Nc1ccc(C(=O)N2CCN(S(=O)(=O)c3ccc4ccccc4c3)CC2)cc1 | 15.2 | 1.6 | -12.5 | -10.4 | 1.4 | 0.4
O=C(NCC1CCCCC1)c1cc2ccccc2cc1O | 1.9 | 1.2 | 11.3 | 4.2 | 3.0 | 2.8
CCOc1ccc(/C=C/c2nc(C#N)c(NCCCOC)o2)cc1 | -2.0 | 28.2* | -2.7 | 15.4 | 2.7 | 2.2
Cc1ccc(S(=O)(=O)N2[C@@H](c3ccccc3)C(C(=O)O)=CC[C@H]2c2cccs2)cc1 | 0.0 | 2.8 | 2.8 | 1.3 | 1.8 | 25.4*
CC(Oc1ccc(Br)cc1)C(=O)Nc1ccc(S(=O)(=O)Nc2nccs2)cc1 (configuration not stated) | -1.2 | 7.3 | 0.6 | 5.4 | 1.0 | 28.5*
COc1ccccc1/C=C/C(=O)OCC(=O)NCCC1=CCCCC1 | -1.9 | 17.8 | 24.6 | 9.8 | -0.2 | -4.9
CCOC(=O)C1CCCN(S(=O)(=O)c2cc3[nH]c(=O)c(=O)[nH]c3cc2C)C1 (configuration not stated) | -7.5 | 7.0 | 0.8 | 3.7 | 2.3 | 25.6*
COc1cc(C(=O)O[C@H]2CC(C)=CC[C@@]3(C)CC[C@@](O)(C(C)C)[C@H]23)ccc1O | 3.5 | 5.8 | 1.1 | -2.6 | 4.9 | 34.1*
COCCCN(C(=O)CSCC(=O)Nc1ccc(C)cc1)c1c(N)n(Cc2ccccc2)c(=O)[nH]c1=O | x | x | 2.9 | -4.1 | x | 0.3
Cc1ccc(/C=N/Nc2cccc(C(=O)O)c2)s1 | 5.1 | 14.9 | -6.5 | 3.3 | -0.3 | 5.5
CC(=O)N/C(=C\c1ccccc1)C(=O)OCc1cccc(S(=O)(=O)N(C)C)c1 | x | x | 1.0 | 5.0 | x | 3.7
O=C(COC(=O)c1ccc2ccccc2n1)Nc1ncc(C(F)(F)F)cc1Cl | 1.2 | 26.3* | 8.9 | 2.0 | 2.2 | -1.9
O=C(CNS(=O)(=O)c1ccc(Br)s1)NCCc1ccc(Cl)cc1 | 3.7 | -0.3 | -0.6 | 1.3 | 1.5 | 29.3*
O=C(NC1CCCC1)C(c1ccncc1)N(C(=O)Cn1nnc(-c2ccccc2F)n1)c1cccc(F)c1 (configuration not stated) | -0.3 | -5.2 | 2.6 | 0.6 | 1.6 | 1.2
O=C(C(Cl)Cl)N1CCN(Cc2ccccc2)CC1 | 0.3 | 0.4 | 1.1 | 3.6 | 0.1 | 1.5
COc1cc(/C=N/NC(=O)[C@H](Cc2c[nH]c3ccccc23)NC(=O)OCC(C)C)cc([N+](=O)[O-])c1O | -5.1 | 29.5* | 11.7 | 5.8 | -0.8 | 24.4*
c1ccc(Oc2nc(-c3ccccn3)nc3ccccc23)cc1 | 15.9* | 1.6 | x | x | 0.7 | x
CCN1CC(CN(C)Cc2nc(-c3ccc(C(F)(F)F)cc3)oc2C)CC1=O (configuration not stated) | -1.2 | 29.9* | 3.8 | 6.2 | 2.3 | 2.8
O=C(CCSc1ccc(Cl)cc1)N1CCCCCC1 | -0.8 | 6.5 | 7.6 | 1.6 | -1.0 | 66.3*
SMILES | PP1 counter | pPAFAH inh | PAFAH2 FP inh | PAFAH1B3 FP inh | PP5 inh | PAFAH1B2 inh
O=C(O)COc1ccccc1C(Nc1ccccn1)c1cc(Cl)c2cccnc2c1O (configuration not stated) | 5.8 | 32.3* | 29.0 | 2.8 | -1.7 | 1.8
CC(N=Cc1cc([N+](=O)[O-])ccc1O)c1ccccc1 (configuration not stated) | 2.1 | -3.9 | 13.2 | 13.3 | -5.6 | 1.9
Cc1ccnc(NCc2ccc(Br)cc2)c1 | -1.4 | 8.3 | 3.3 | 8.6 | 0.2 | 26.8*
Cc1ccc2nc(/C(C#N)=C/c3ccccc3C(=O)O)[nH]c2c1 | -1.4 | 9.0 | 2.0 | 4.0 | -1.2 | 6.9
NC(=NCCc1ccc(Cl)cc1)NS(=O)(=O)c1ccc(F)cc1 | -0.4 | 3.2 | 0.2 | 9.5 | 1.3 | 48.9*
Cc1ccc(/C=N/Nc2ccc(C(=O)O)cc2)s1 | -4.7 | 25.7* | 18.9 | -1.2 | 0.6 | 1.7
CC1=C(C(=O)OC2CCCCC2)C(c2ccc(N(C)C)cc2)NC(=O)N1 (configuration not stated) | 2.9 | 6.4 | -12.0 | 7.5 | 4.3 | -2.9
O=[N+]([O-])c1cc(-c2csc(NCCc3nc4cc(C(F)(F)F)ccc4n3CCCO)n2)ccc1Cl | 5.2 | 13.3 | -3.7 | -0.7 | 3.5 | 32.3*
CN1CCN(c2ccc([N+](=O)[O-])cc2NC(=O)c2cccs2)CC1 | 1.9 | 0.1 | -2.2 | 13.9 | -10.1 | 5.9
CC(=O)N1CCN(c2ccc(OC[C@H]3CO[C@](Cn4ccnc4)(c4ccc(Cl)cc4Cl)O3)cc2)CC1 | -0.4 | 25.5* | 4.1 | 9.6 | 5.0 | -0.7
Cc1nnc(-c2cccc(Br)c2)c2cn(-c3cccc(Br)c3)nc12 | 13.8 | 32.2* | 1.6 | -6.2 | 1.3 | -3.2
Cc1cccc(C)c1NC1=NCCCCC1 | -5.8 | 3.6 | -0.8 | 1.0 | 1.1 | 1.9
CCN(CC)Cc1cc(Nc2c3ccccc3nc3c4ccccc4n(C)c23)cc(CN(CC)CC)c1O | x | x | -1.6 | 5.0 | x | -2.0
Cc1cccnc1NS(=O)(=O)c1cccc([N+](=O)[O-])c1 | 1.0 | -1.0 | 2.4 | -4.7 | 3.9 | -0.1
CCCOc1cccc(C2C(C(=O)c3cc4ccccc4o3)=C(O)C(=O)N2c2cc(C)on2)c1 (configuration not stated) | 25.8* | 7.3 | 11.6 | 5.3 | 3.9 | 9.5
Cc1cccc(NC(=O)CN2C(=O)S/C(=C\c3cc(C)n(C)c3C)C2=O)c1 | 16.3* | 5.9 | -1.8 | -2.3 | -2.3 | -1.4
COc1ccccc1NC(=O)c1cnc(SCC(=O)NCC2CCCO2)n(C)c1=O (configuration not stated) | -4.1 | -0.6 | -1.8 | 15.5 | -1.0 | -3.0
O=C(COC(=O)c1nc(Cl)ccc1Cl)Nc1ncc(Cl)cc1Cl | -3.8 | 4.2 | 52.3* | 51.0* | -0.8 | 60.6*
COCc1nc(-c2ccc(-c3ccccc3)nc2OC)no1 | 8.8 | 26.1* | -2.8 | 0.6 | 2.5 | 0.1
O=S(OCCN1CCOCC1)C(c1ccccc1)c1ccccc1 (configuration not stated) | x | x | 1.1 | 8.7 | x | -2.8
O=C(CN1CCN(Cc2ccc(F)cc2Cl)C1=O)NCCc1ccc(Cl)cc1 | -0.8 | 34.4* | -5.9 | 0.1 | -0.1 | 17.9
Fc1c(F)c(F)c(N=Cc2ccc3ncccc3c2)c(F)c1F | -0.1 | -1.9 | 4.8 | 6.7 | 3.4 | 3.2
